This is an account of results in PubChem BioAssay AID2599 (Sanford-Burnham Center for Chemical Genomics, 2010).

About 5,800 (1.8%) of roughly 330,000 compounds were called active.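 Rule for the calls: active = inhibition above about 50% at the single tested dose (limit read from the data); inactive = the rest.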 The sample as a whole holds a higher share of actives than the screen did.

The target of this assay is Sentrin-specific protease 6 (Homo sapiens) (UniProt Q9GZR1). The assay can be described thus: SENP6 protease inhibitors, primary screen, biochemical, luminescence, uHTS (AID 2599).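 Note: plate controls were DMSO wells with enzyme for no effect and DMSO wells lacking enzyme for full effect.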 Particulars: Recombinant SENP6 catalytic domain, aminoluciferin luminescence; at 10 µM; active compounds read high.
Chain of Sentrin-specific protease 6 (Homo sapiens) (Q9GZR1 628-1112 limits assumed): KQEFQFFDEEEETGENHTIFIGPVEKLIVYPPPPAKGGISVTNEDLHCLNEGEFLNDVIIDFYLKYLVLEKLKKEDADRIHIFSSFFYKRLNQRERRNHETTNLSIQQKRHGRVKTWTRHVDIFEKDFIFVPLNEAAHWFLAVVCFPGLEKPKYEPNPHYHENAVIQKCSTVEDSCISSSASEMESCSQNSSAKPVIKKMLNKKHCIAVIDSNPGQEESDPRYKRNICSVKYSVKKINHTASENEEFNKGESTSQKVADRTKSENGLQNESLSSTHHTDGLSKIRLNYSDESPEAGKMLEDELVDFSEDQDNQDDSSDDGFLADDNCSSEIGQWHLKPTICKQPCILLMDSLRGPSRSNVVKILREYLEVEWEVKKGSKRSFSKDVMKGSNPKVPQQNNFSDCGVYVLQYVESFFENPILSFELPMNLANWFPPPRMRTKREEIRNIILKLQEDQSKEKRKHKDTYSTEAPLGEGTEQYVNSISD
As a reminder, the inhibition is the relative decrease from the control value, in per cent. As to `Cc1ccc2nc(/C(C#N)=C\c3ccc(OC(=O)c4cccs4)cc3)[nH]c2c1`, the inhibition was -7.94% (inactive). Regarding `Brc1ccccc1C1N=C(c2ccccc2)NO1` (stereo not drawn), the inhibition was 38.9% (inactive).

Regarding `O=C1CC(c2ccccc2)=NN1c1ccc([N+](=O)[O-])cc1`, the inhibition is 75.3% (active).

Consider `C/C(=C\c1ccco1)C1Nc2cccc3cccc(c23)N1`, for which the inhibition was -84.6% (inactive). In the case of `CCC1C(=O)c2ccccc2N(C)C1=O` (stereo not drawn) it was -9.28% (inactive); in that of `CCCOc1ccc(N2C(=O)CC(N(CCc3ccc(S(N)(=O)=O)cc3)C(C)=O)C2=O)cc1` (stereo not drawn), -12.7% (inactive); in that of `CCOc1ccc(CN2CCN(Cc3ccc4cc(F)ccc4n3)CC2CCO)cc1` (stereo not drawn), 9.04% (inactive). With `COC(CNC(=O)Cn1ncc2ccsc2c1=O)OC` the figure was -0.866% (inactive); with `CC(=O)c1sc(NC(=O)c2ccc(C)cc2)nc1C`, 62% (active). With `COc1ccccc1C(=O)NNC(=O)c1ccc(NC(=O)c2ccccc2)cc1` the figure was 5.14% (inactive); with `Cc1ccc(C(=O)CNc2ccc(F)cc2)cc1`, 6.04% (inactive). As for `O=C(Nc1cccc2cccnc12)c1cccc(Cl)c1`, the inhibition is 38.9% (inactive). In the case of `COc1ccccc1NC(=O)c1c(Br)cnn1C` it was -0.608% (inactive); in that of `CCn1c(=O)n(CC)c2cc(N3CCCC3)c(NC(=O)c3ccccc3Br)cc21`, 7.04% (inactive); in that of `O=C(NNc1cc(Cl)cc(Cl)c1)c1c(F)cccc1Cl`, -9.66% (inactive). In the case of `COc1cccc(C(=O)Nc2nnc(S(=O)(=O)N(C)c3ccccc3)s2)c1` it was 12.8% (inactive); in that of `CCOc1ccc(-n2c(SCC(N)=O)nnc2-c2ccco2)cc1`, -12.9% (inactive); in that of `CC(=NCc1ccco1)C1=C(O)c2ccccc2C1=O`, 18.6% (inactive). With `COc1ccccc1-c1nnc(NC(=O)c2ccc3ncsc3c2)o1` the figure was -1.73% (inactive); with `CC(C)C(=O)NCc1cc(-c2ccc(Cl)cc2)no1`, -26.7% (inactive); with `Cc1cc(=O)[nH]c(N/N=C/c2ccc3c(c2)OCCO3)n1`, -9.26% (inactive). For the compound `O=[N+]([O-])c1ccc(C=Nc2ccc(Cl)cc2Cl)s1`, the inhibition was 57.5% (active). In the case of `O=C(Nc1ccc(C2CC2(Cl)Cl)cc1)c1cccc([N+](=O)[O-])c1` (stereo not drawn) it was 76.9% (active); in that of `CN(C)S(=O)(=O)c1ccc(N2CCCC2)c(C(=O)Nc2cccc(F)c2)c1`, -13.9% (inactive); in that of `CC1(C)OC(=O)C(=CNC(CO)C(=O)O)C(=O)O1` (stereo not drawn), -15.5% (inactive). With `COc1ccc(Nc2nc(-c3ccccc3)cs2)cc1` the figure was 88.5% (active); with `Cc1cccc(C)c1Nc1nnc(SCC(=O)Nc2sccc2C#N)s1`, 22.6% (inactive). In the case of `O=C(/C=C/NCc1ccc(F)cc1)c1ccccc1` it was -0.568% (inactive); in that of `CC(C)C(NS(=O)(=O)c1cccs1)C(=O)Nc1nc(C(C)(C)C)cs1` (stereo not drawn), -11.7% (inactive).

As for `Cc1ccc(C(=O)COc2cccc(NC(=O)c3ccco3)c2)cc1`, the inhibition was -16.4% (inactive). In the case of `Cc1ccc(C(=O)Nc2nc(N)n(-c3ccccc3)n2)cc1` it was -27.7% (inactive); in that of `CCOc1ccc(N/C=C/C(=O)c2ccccc2)cc1`, 94.4% (active). `CNC(=S)N/N=C/c1ccc(OCc2ccccc2)c(Br)c1`: the inhibition is -0.485% (inactive). With `CC1=NN(C(=O)CCc2ccccc2O)C(O)(C(F)(F)F)C1` (stereo not drawn) the figure was 13.7% (inactive). Regarding `CC(C)CN(C(=O)COC(=O)c1ccc2ccccc2c1)c1c(N)n(Cc2ccccc2)c(=O)[nH]c1=O`, the inhibition is -9.38% (inactive). With `COc1ccccc1C(=O)NCCC(=O)NC(C)CCc1ccccc1` (stereo not drawn) the figure was -4.44% (inactive). With `O=C(NNS(=O)(=O)c1ccccc1C(F)(F)F)c1cc2ncc(C(F)(F)F)cc2s1` the figure was 4.2% (inactive); with `Cc1cccc(NC(=O)c2ccc3ccccc3n2)n1`, 77.2% (active). In the case of `Cc1ccc(N2C(=O)C(NC(=O)c3c(F)cccc3F)(C(F)(F)F)C3=C2CC(C)(C)CC3=O)cc1` (stereo not drawn) it was -5.98% (inactive). Take `Cc1cc(N2CCOCC2)nc(-c2ccc(Br)cc2)n1`: the inhibition was -6.76% (inactive). `Cc1cc(C(=O)NNC(=O)c2ccccc2O)c(C)o1`: the inhibition is 0.955% (inactive).

On to `c1ccc2[nH]c(-c3nc4ccccc4[nH]3)nc2c1`, for which the inhibition is 97.2% (active).

Take `Cc1ccc(F)c(NC(=O)CCc2ccccc2)c1`: the inhibition was 51.3% (active). With `CC1(C)C=C2[C@H]3CC[C@@H]4[C@@]5(C)CCC(=O)C(C)(C)[C@@H]5CC[C@@]4(C)[C@]3(C)CC[C@@]2(C(=O)O)CC1` the figure was 12.4% (inactive). With `Cc1ccnc2nc(C(=O)Nc3nnc(-c4ccccc4)o3)nn12` the figure was 7.14% (inactive); with `Cc1cccc(-c2noc(-c3ccc(F)cc3)n2)c1`, 94.2% (active). In the case of `C[C@@H]1CN([C@@H](C)CO)C(=O)c2cccc(NS(=O)(=O)c3ccc(F)cc3)c2O[C@H]1CN(C)C(=O)NC1CCCCC1` it was -9.28% (inactive). Consider `COc1ccc(OC)c(C(c2nnnn2C(C)(C)C)N2CCc3ccccc3C2)c1` (stereo not drawn), for which the inhibition is -3.29% (inactive). With `Clc1ccc(-c2csc(-c3ccncc3)n2)cc1` the figure was -16.8% (inactive); with `O=C(COc1ccc(Cl)cc1)NCc1nnc(SCC(=O)NCC2CCCO2)o1` (stereo not drawn), -1.58% (inactive); with `CNC(=S)N1N=C(c2ccccc2)CC1c1ccc(Br)cc1` (stereo not drawn), -4.9% (inactive). With `Cc1c(NC(=O)C(C)OC(=O)c2ccccc2O)c(=O)n(-c2ccccc2)n1C` (stereo not drawn) the figure was -6.6% (inactive); with `COc1ccc(-c2nc(-c3ccccc3)no2)c(OC)c1`, 97.7% (active); with `O=C(Nc1ccccc1F)c1ccc2c(c1)OCO2`, 71.4% (active). With `CCN1C(=O)c2cccc3c(N)ccc1c23` the figure was 80.3% (active); with `Cc1cc2oc3ccc(NCCC4CCCN4C)cc3c(=O)c2cc1C` (stereo not drawn), 2.23% (inactive).

`COc1ccccc1CN(C)C(=O)c1cc2ccccc2o1`: the inhibition is -15.1% (inactive). As for `CCCCC(c1nnnn1CS(=O)(=O)c1ccc(C)cc1)N1CCC(C(N)=O)CC1` (stereo not drawn), the inhibition was -48.9% (inactive). Regarding `COc1cc(NC(=S)N2CCCC(C)C2)c(OC)cc1Cl` (stereo not drawn), the inhibition was 1.77% (inactive). With `COc1ccc(-c2cn3ccc(C)cc3n2)cc1` the figure was -9.63% (inactive). In the case of `O=C1CCC(=O)N1c1ccc(NCCc2ccccc2F)c([N+](=O)[O-])c1` it was 11.8% (inactive); in that of `Cc1ccc(-c2nc(-c3cccnc3)sc2CC(=O)Nc2ccc(C)c(Cl)c2)cc1`, -22% (inactive). In the case of `O=C(CN1CCN(S(=O)(=O)c2cccc(Cl)c2)CC1)N1CCCCC1` it was -12.8% (inactive); in that of `O=C(Nc1nc2ccccc2s1)c1ccc2c(c1)OCO2`, 94.8% (active); in that of `COCn1c(COc2ccccc2)nc2ccccc21`, -7.24% (inactive).

`Cc1ccc(NS(=O)(=O)c2c(C)[nH]c(C)c2C(=O)N2CCCCC2)c(C)c1`: the inhibition is -8.53% (inactive). In the case of `O=c1[nH]c(CCl)nc2cc(-c3ccc(Cl)cc3)sc12` it was 94.6% (active); in that of `COc1ccccc1-n1c(-c2cc(-c3ccco3)[nH]n2)n[nH]c1=S`, 8.36% (inactive); in that of `COc1ccc(-c2n[nH]c3c2CN(C(=O)c2ccc(F)cc2)CC3)cc1`, -10.3% (inactive). With `CC(OC(=O)CCc1nc(=O)c2ccccc2n1C)C(=O)NCc1ccc2c(c1)OCO2` (stereo not drawn) the figure was -15.7% (inactive); with `Cc1[nH]n(C(N)=S)c(=O)c1N=Nc1ccc(Cl)cc1Cl`, 96.1% (active); with `CCOc1ccc(OCC)c(NC(=O)CSc2nnc(Cn3cnc4ccccc43)n2C)c1`, 3.46% (inactive). With `C/C(=C\C(=O)c1ccccc1)Nc1cccc(O)c1` the figure was 57.9% (active); with `CN(C(=O)CSc1nncc2ccccc12)C1CCCCC1`, -34.7% (inactive).

Turning to `CC(C)CN(Cc1c(O)ccc2c(=O)c(-c3ccccc3)coc12)CC(C)C`, the inhibition is -12.1% (inactive). In the case of `COc1ccc2c(C)cc(SCC(=O)NCC3CCCO3)nc2c1` (stereo not drawn) it was 2.3% (inactive); in that of `Cc1ccc(/C=N/NC(=O)c2sccc2OCc2ccc(F)cc2)cc1`, -36.4% (inactive). Consider `Cc1ccccc1CSc1nnc(-c2ccccn2)n1N`, for which the inhibition was 7.46% (inactive). In the case of `CCOc1ccc2[nH]c(=O)c(C(c3nnnn3CCOC)N3CCOCC3)cc2c1` (stereo not drawn) it was 7.39% (inactive); in that of `O=C1/C(=C/c2cccs2)CCc2ccccc21`, 94.5% (active). As for `Nc1nc(NCC(=O)O)nc(N2CCCCCC2)c1[N+](=O)[O-]`, the inhibition is 11.1% (inactive).

Regarding `CN(C)C(=O)c1ccc(NC(=O)COC(=O)c2cc3c(s2)CCCCC3)cc1`, the inhibition was -9.42% (inactive). Consider `COc1cc(C(=O)OC2CCOC2=O)c([N+](=O)[O-])cc1OC` (stereo not drawn), for which the inhibition was -15.4% (inactive). With `COc1ccc(CN(C)C(=O)Cc2ccsc2)c(OC)c1OC` the figure was -22.6% (inactive); with `O=C(COC(=O)c1ccccn1)NNC(=O)c1ccc(Br)cc1`, 6.84% (inactive); with `Cc1ccc(CNC(=O)CC2Sc3ccccc3NC2=O)cc1` (stereo not drawn), -4.12% (inactive). With `O=C(NC(=S)Nc1ccc(Br)cc1F)C1CCCCC1` the figure was -12.9% (inactive). In the case of `Cc1c(C(N)=O)sc2ncn(CCOc3ccccc3)c(=O)c12` it was -16.1% (inactive). In the case of `COc1ccc(-c2csc(Cc3nc(O)cs3)n2)cc1`, the inhibition is 25.6% (inactive). With `Cc1noc(C)c1/C=N/Nc1ccc2ccccc2n1` the figure was -42.7% (inactive); with `CCOC(=O)C(NC(C)=O)C(=O)Nc1ccc(OC)cc1` (stereo not drawn), 4.26% (inactive); with `O=C(COc1ccc2oc3c(c2c1)CCCC3)Nc1ccccn1`, 56.4% (active). In the case of `O=C(O)c1ccc(/C=N/Nc2nc(N3CCCCC3)nc(N3CCCCC3)n2)cc1` it was -7.28% (inactive); in that of `CCOc1ccc(N2C(=O)CSC2=NC#N)cc1`, -18.7% (inactive). Turning to `CN1CCN(C(=O)/C(=C\c2cccs2)NC(=O)c2cccs2)CC1`, the inhibition was -14.6% (inactive). For `O=c1ccnc(Nc2ccc(Cl)cc2)[nH]1`, the inhibition is -2.45% (inactive). With `CN(CC1CCCN(CCc2cccc(C(F)(F)F)c2)C1)C(=O)c1ccc2nc[nH]c2c1` (stereo not drawn) the figure was -6.57% (inactive); with `Cc1ccc(CN2CC(C(=O)NNC(=O)Cn3ccc(C(F)(F)F)n3)CC2=O)cc1` (stereo not drawn), -0.795% (inactive).
